Here are results for 21 compounds from PubChem BioAssay (EPA / NIEHS).

The structures appear in SMILES notation. Activity calls are given as the source filed them. Rule for the calls: active = hit-call score of the fitted dose curve at least 0.9, where 1 is the maximum; inactive = score below 0.9.

A word on the AC50: it is the concentration giving half of the maximal activity seen.

Read-out in assay [1]: Thrombomodulin, THBD (gene 7056)
Put plainly: BSK_CASM3C_Thrombomodulin: BioMAP Diversity Plus: CASM3C Assay for Thrombomodulin Biomarker Activity (AID 2283051).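 Note: thrombomodulin protein level measured by ELISA 24 h after dosing.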 The settings on record: primary human coronary artery smooth muscle cells; actives raise or lower the signal.

Read-out in assay [2]: Tissue Factor, F3 (gene 2152)
Put plainly: BSK_CASM3C_TissueFactor: BioMAP Diversity Plus: CASM3C Assay for Tissue Factor Biomarker Activity (AID 2283052).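 Note: cell surface tissue factor protein level read by ELISA.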 Particulars: primary human coronary artery smooth muscle cells; actives raise or lower the signal.

Read-out in assay [3]: Interferon-gamma inducible Protein 10 (IP10), CXCL10 (gene 3627)
Put plainly: BSK_hDFCGF_IP10: BioMAP Diversity Plus: hDFCGF Assay for Interferon-gamma inducible Protein 10 (IP10) Biomarker Activity (AID 2283053). Particulars: primary human foreskin fibroblasts; actives raise or lower the signal. An outline of the steps: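 Chemical-treated human skin fibroblasts (primary) were sampled at 24 h for IP-10 by ELISA. Both increases and decreases relative to DMSO were scored.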

Read-out in assay [4]: Urokinase-type plasminogen activator receptor (uPAR), PLAUR (gene 5329)
Put plainly: BSK_CASM3C_uPAR: BioMAP Diversity Plus: CASM3C Assay for Urokinase-type plasminogen activator receptor (uPAR) Biomarker Activity (AID 2283054).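 Note: cell-surface uPAR protein level quantified by ELISA.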 Particulars: primary human coronary artery smooth muscle cells; actives raise or lower the signal.

Read-out in assay [5]: Vascular cell adhesion molecule 1 (VCAM1), VCAM1 (gene 7412)
Put plainly: BSK_CASM3C_VCAM1: BioMAP Diversity Plus: CASM3C Assay for Vascular cell adhesion molecule 1 (VCAM1) Biomarker Activity (AID 2283055).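 Note: VCAM-1 protein level quantified by ELISA on the cells.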 The settings on record: primary human coronary artery smooth muscle cells; actives raise or lower the signal.

Read-out in assay [6]: Collagen III, COL3A1 (gene 1281)
Put plainly: BSK_hDFCGF_CollagenIII: BioMAP Diversity Plus: hDFCGF Assay for Collagen III Biomarker Activity (AID 2283056). The settings on record: primary human foreskin fibroblasts; actives raise or lower the signal. Put shortly:
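Cells: human foreskin fibroblasts, primary. Dosing followed by 24 h incubation, then ELISA for collagen III. Both increases and decreases scored relative to DMSO.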

Read-out in assay [7]: Epidermal growth factor receptor (EGFR), EGFR (gene 1956)
Put plainly: BSK_hDFCGF_EGFR: BioMAP Diversity Plus: hDFCGF Assay for Epidermal growth factor receptor (EGFR) Biomarker Activity (AID 2283057). Particulars: primary human foreskin fibroblasts; actives raise or lower the signal. Put shortly: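 Cell-based multiplexed assay in primary human foreskin fibroblasts. EGFR is read by ELISA 24 h after treatment and compared with DMSO controls.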

Read-out in assay [8]: Interleukin-8 (IL8), CXCL8 (gene 3576)
The assay can be described thus: BSK_hDFCGF_IL8: BioMAP Diversity Plus: hDFCGF Assay for Interleukin-8 (IL8) Biomarker Activity (AID 2283058). The settings on record: primary human foreskin fibroblasts; actives raise or lower the signal. Put shortly: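 IL-8 levels from compound-treated primary human fibroblasts were read by ELISA at 24 h, with DMSO serving as baseline for bidirectional fitting.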

A short description of assay [9]: BSK_hDFCGF_Proliferation: Cell Proliferation Assessment in the BioMAP Diversity Plus: hDFCGF Assay (AID 2283059).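 Note: curves fitted for both rise and fall of signal versus DMSO baseline.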 The settings on record: primary human foreskin fibroblasts. Put shortly: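 Steps: dose primary human dermal fibroblasts (foreskin); […] fix in 10% TCA; stain with 0.1% SRB; read 560 nm; fit gain or loss of signal against DMSO.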
Read-out in assay [10]: Macrophage colony-stimulating factor (MCSF), CSF1 (gene 1435)
The assay can be described thus: BSK_hDFCGF_MCSF: BioMAP Diversity Plus: hDFCGF Assay for Macrophage colony-stimulating factor (MCSF) Biomarker Activity (AID 2283060). Particulars: primary human foreskin fibroblasts; actives raise or lower the signal. Put shortly: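 M-CSF levels, determined by ELISA, are taken at 24 h after dosing human skin fibroblasts. Responses in either direction are fitted with DMSO serving as the baseline.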

With `C[Si]1(C)O[Si](C)(C)O[Si](C)(C)O[Si](C)(C)O1`, the result in assay [1], in [2], in [3], in assay [4], in [5] and in [6] was inactive. The result in [7], in [8], in [9] and in assay [10] was inactive.
For the compound `O=c1[nH]cc(F)c(=O)[nH]1`, the outcome in assay [1], in [2], in assay [3], in [4], in assay [5] and in assay [6] was inactive. For the same compound, the outcome in assay [7], in [8] and in assay [10] was inactive. Besides, the AC50 in assay [9] was 9.52 µM (active).
On to `COCCOCCOC`, for which the result in [1], in assay [2], in assay [3], in assay [4], in assay [5] and in assay [7] was inactive. Also, the outcome in assay [8], in assay [9] and in assay [10] was inactive. Moreover, the AC50 in assay [6] was 0.148 µM (active).
As to `O=C(OCCCCCOC(=O)c1ccccc1)c1ccccc1`, the result in assay [1], in assay [2], in assay [3], in assay [4], in assay [5] and in [6] was inactive. For the same compound, the result in assay [7], in [8], in assay [9] and in assay [10] was inactive.
For the compound `CCCCc1ccc2c(n1)[C@@H](c1ccc(OC)cc1C[C@H](C)C(=O)O)[C@H](C(=O)O)[C@H]2c1ccc2c(c1)OCO2`, the result in assay [1], in [2], in assay [3], in [4], in assay [5] and in assay [6] was inactive. In addition, the result in [7], in [8], in assay [9] and in assay [10] was inactive.
Take `CNC(=O)[C@H]1O[C@@H](n2cnc3c(NCc4cc(Cl)ccc4OCc4cc(C)no4)ncnc32)[C@H](O)[C@@H]1N`: the outcome in assay [1], in assay [2], in [3], in assay [4], in assay [5] and in assay [6] was inactive. The result in assay [7], in [8], in assay [9] and in [10] was inactive.
As to `CCOC(=O)CCC(=O)OCC`, the outcome in assay [1], in assay [2], in [3], in assay [4], in assay [5] and in assay [6] was inactive. The outcome in [7], in assay [8], in [9] and in assay [10] was inactive.
For `Cc1ccc(C(C)C)c(O)c1`, the outcome in assay [1], in [2], in assay [3], in assay [4], in assay [5] and in assay [6] was inactive. Further, the result in assay [7], in [8], in assay [9] and in [10] was inactive.
With `Cc1oc(-c2ccccc2)nc1CCOc1cccc2c1ccn2CCC(=O)O`, the result in [1], in assay [2], in assay [3], in assay [4], in [5] and in [6] was inactive. Moreover, the outcome in assay [8], in assay [9] and in assay [10] was inactive.
With `CCCCCCCCCCCCCCCC`, the outcome in assay [1], in assay [2], in assay [3], in assay [4], in assay [5] and in [6] was inactive. The result in assay [7], in [8], in [9] and in assay [10] was inactive.
Consider `Nc1ccccc1N`, for which the result in assay [1], in [2], in assay [3], in assay [4], in assay [6] and in [8] was inactive. Also, the outcome in assay [10] was inactive. Also, the AC50 is 4.05 µM (active) in [5] and 16 µM (active) in [9].
Regarding `CCCCCCCCCCCC(=O)OC`, the result in assay [1], in assay [2], in assay [3], in assay [4], in [5] and in assay [6] was inactive. In addition, the outcome in assay [8] and in [10] was inactive. Moreover, the AC50 in assay [9] is 28.9 µM (active).
Regarding `C[C@]12C=CC(=O)C=C1CC[C@@H]1[C@@H]2C(=O)C[C@@]2(C)[C@H]1CC[C@]2(O)C(=O)CO`, the result in assay [1], in [2], in assay [3], in assay [5], in [6] and in assay [7] was inactive. The result in [8], in assay [9] and in assay [10] was inactive. Besides, in assay [4], the concentration at half-maximal activity (AC50) was 0.239 µM (active).
Take `COc1ccc(C)cc1N`: the result in [1], in assay [2], in [3], in assay [4], in assay [5] and in assay [6] was inactive. Moreover, the result in assay [7], in assay [8], in assay [9] and in [10] was inactive.
In the case of `Cc1ccc(C)c(O)c1C`, the outcome in assay [1], in assay [2], in assay [3], in [4], in assay [5] and in [6] was inactive. Moreover, the result in assay [7], in assay [8], in [9] and in assay [10] was inactive.
Turning to `Cc1ccc(C)c(C)c1`, the outcome in [1], in assay [2], in [3], in assay [4], in assay [5] and in assay [6] was inactive. For the same compound, the result in assay [7], in assay [8], in [9] and in [10] was inactive.
For `CCNc1cccc(C)c1`, the result in [1], in assay [2], in [3], in assay [4], in assay [5] and in [6] was inactive. In addition, the result in [7], in [8], in assay [9] and in [10] was inactive.
Regarding `CC=Cc1ccc(O)c(OC)c1`, the outcome in [1], in [2], in [3], in [4], in assay [5] and in [6] was inactive. For the same compound, the outcome in assay [7], in assay [8] and in [10] was inactive. Besides, the AC50 in assay [9] was 24.6 µM (active).
As to `CC(=O)OC/C=C(\C)CCC=C(C)C`, the result in assay [1], in [2], in [3], in [4], in assay [5] and in [6] was inactive. Besides, the outcome in assay [8] and in assay [10] was inactive. In [9], the AC50 is 0.597 µM (active).
For `CNCc1cc(F)ccc1Oc1ccc(Cl)c(Cl)c1`, the result in assay [1], in assay [2], in assay [3], in [4], in assay [5] and in assay [6] was inactive. In addition, the outcome in [7], in assay [8] and in assay [10] was inactive. Further, the AC50 in assay [9] is 23.8 µM (active).
`Cc1ccc(Cl)cc1`: the result in [1], in [2], in [3], in assay [4], in [5] and in [6] was inactive. For the same compound, the result in [7], in assay [8] and in [10] was inactive. For the same compound, the AC50 in assay [9] is 0.148 µM (active).
